Source: PubChem
TSHR ag: activates the human thyroid stimulating hormone receptor. P16473. HEK293-CNG-TSHR cells (CNG channel as cAMP sensor), membrane potential dye, cAMP. Potency, µM (highest dose often 57.1 µM), inactives show top-dose activation, usual class: activators. 0.48% of 73,000 active; active = well fitted activation curve with a large enough effect in the main read-out, with a control signal flat, not every such curve was filed as active; inconclusive = small, poorly fitted or top-dose-only effect, or a change in a side signal; inactive = no such curve, though single readings can be large or run the other way; % of control where 0% means no effect;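 note: the control signal comes from parental cells without the receptor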
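HEK 293 cells stably expressing TSHR and a modified CNG channel, with CNG-only parental cells as counterscreen, were preloaded 60 min at room temperature with membrane potential dye containing 100 uM RO 20-1724. Compound exposure was 30 min, and depolarization was read as fluorescence at 590 nm.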
CRE-bla Fsk: alters forskolin-stimulated CRE reporter signaling in CHO cells; Potency, µM (doses to about 38.2 µM), for the others: at the top dose activity change, negative = inhibition, actives largely listed as activators; CHO CRE-bla reporter (cAMP response element driving beta-lactamase), forskolin EC10, beta-lactamase ratio; 2.5% of 71,000 active; active = well fitted activation curve with a large enough effect in the signal ratio, with a control signal flat, not every such curve was filed as active; inconclusive = small, poorly fitted or top-dose-only effect, or effect the other way, or a change in a side signal; the % refers to the signal ratio; note: % of control where 0% means no effect
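Modulation of forskolin-driven signalling is measured in CHO cells carrying a CRE-controlled beta-lactamase reporter. Cells are stimulated with EC10 NKH 477 in the presence of titrated compound for 3 h at 37 °C, then loaded with CCF4 for 2 h at room temperature.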
ERK AVP block: blocks ERK signaling stimulated by vasopressin. HEK293-V1b, vasopressin-stimulated pERK AlphaScreen. Potency, µM (highest dose often 57.5 µM), for the others: at the top dose activity, negative = inhibition, actives largely listed as inhibitors. 0.99% of 72,000 active; note: % is set by controls: 0 for no effect and ±100 for the full control effect; nearly all actives have a fitted effect of over 55% in size
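HEK293 cells stably expressing V1b receptor, preincubated 30 min at 37 °C with compound, then stimulated 5 min with 25 nM vasopressin. Phospho-ERK by AlphaScreen SureFire after 5 h RT; normalized to DMSO and vasopressin; AC50 by Hill fit.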
Tau fil binding: tau filament binding; 2% of 71,000 active; Potency, µM (doses to about 57.1 µM), for the others: at the highest dose activity change, negative = inhibition; P10636; recombinant tau filaments, thioflavin S fluorescence, 15 h; filaments grown with octadecylsulfate alongside compound;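 note: % is set by controls: 0 for no effect and ±100 for the full control effect; actives lower thioflavin S fluorescence by blocking filaments or displacing dye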
Target sequence (P10636 whole entry, looked up): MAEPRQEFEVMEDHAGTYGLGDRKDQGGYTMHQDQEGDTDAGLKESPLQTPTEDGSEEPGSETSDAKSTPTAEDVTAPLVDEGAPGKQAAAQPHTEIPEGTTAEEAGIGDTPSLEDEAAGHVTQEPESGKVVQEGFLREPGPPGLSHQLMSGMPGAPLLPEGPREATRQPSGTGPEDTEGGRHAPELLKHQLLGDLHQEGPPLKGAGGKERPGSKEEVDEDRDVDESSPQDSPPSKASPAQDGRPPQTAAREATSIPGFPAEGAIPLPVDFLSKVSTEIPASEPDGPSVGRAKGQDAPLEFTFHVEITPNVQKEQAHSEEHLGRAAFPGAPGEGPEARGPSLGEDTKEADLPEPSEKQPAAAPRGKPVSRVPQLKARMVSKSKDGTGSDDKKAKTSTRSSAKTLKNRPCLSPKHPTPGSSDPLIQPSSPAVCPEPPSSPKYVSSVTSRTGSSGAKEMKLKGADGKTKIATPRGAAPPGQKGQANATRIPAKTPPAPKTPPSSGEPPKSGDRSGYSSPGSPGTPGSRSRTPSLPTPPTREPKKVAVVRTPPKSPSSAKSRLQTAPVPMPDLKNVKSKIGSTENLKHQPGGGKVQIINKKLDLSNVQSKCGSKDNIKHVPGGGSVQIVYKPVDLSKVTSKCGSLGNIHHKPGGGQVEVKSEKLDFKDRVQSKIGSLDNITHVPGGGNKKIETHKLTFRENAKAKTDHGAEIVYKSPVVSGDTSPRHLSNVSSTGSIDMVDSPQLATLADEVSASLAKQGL
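Read-out: ThS fluorescence, 450 nm excitation/510 nm emission; lower signal marks blocked filament formation or displaced dye. Tau at 1 uM with 30 uM ODS, 10 uM ThS, 5 mM DTT, 100 mM NaCl, 10 mM HEPES pH 7.4; 15 h, 37 C.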
HEK293 cAMP cs: parental HEK293 cAMP activation (counter-screen) | parental HEK293 CNG cAMP sensor, membrane potential fluorescence | Potency, µM (highest dose often 57.1 µM), inactives show top-dose activation, actives largely listed as activators | 2.5% of 73,000 active | AID 938; note: % of control where 0% means no effect; nearly all actives have a fitted effect of over 55% in size
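Parental HEK 293 cells stably expressing a cAMP-gated CNG channel were loaded with membrane potential dye containing 100 uM RO 20-1724 for 60 min. Compound added for 30 min; depolarization read as fluorescence intensity at 590 nm.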
* marks the source's active call; other numbers are inactive results; ? = inconclusive; . = no result given; ! = a repeat was not active; [ ] = remark or other dose. Shown are actives, neighbours in structure and some others; about 7.4% of the full set was active somewhere. Unless noted, calls come from the whole dose curve; as a rule, active = well fitted curve in the direction sought with a large enough effect; inconclusive = small, poorly fitted or top-dose-only effect, or another doubt; inactive = no such curve, though single readings can be large; an effect the other way counts as inactive or inconclusive. Potency is the fitted concentration of half-maximal effect.

SMILES	TSHR ag	CRE-bla Fsk	ERK AVP block	Tau fil binding	HEK293 cAMP cs
C=C(C)C(=O)OCC1CN2C(CCC(C)C2c2ccc(Br)cc2)C(=O)O1 (configuration not stated)	?	.	10.8%[11.5 µM]	.	1.58µM*!
c1cncc(CNc2ncncc2-c2ccoc2)c1	3.6%	-7.2%	-19.7%	58.2%	9.0%
COc1ccc(-c2cnnn2-c2ccc(NC(=O)c3ccco3)cc2)cc1OC	?	3.16µM*	15.8µM*	-25.8%	?
NC(=O)c1cc(-c2ccccc2)sc1NC(=O)Cc1ccc(S(=O)(=O)N2CCOCC2)s1	-12.2%	?	2.6%	7.94µM*	-18.2%
O=C(O)CCCC[C@H]1CCSS1	10.4%	-10.9%	-2.3%	-8.7%	15.5%
CCCn1c2ccccc2c2nc3ccccc3nc21	?	?	107.2%	-17.4%	?
CCCCCCCCCCCCCCCCCCNC(=O)OC[C@@H](COP(=O)([O-])OCC[n+]1ccsc1)OC	?	-2.5%	15.0%	-1.5%	?
Cn1c(=O)[nH]c(=O)c2[nH]cnc21	.	.	-8.0%	.	.
O=C(CSc1nc2ccccc2s1)N1CCN(C(=O)c2ccco2)CC1	4.3%	-7.7%	9.2%	16.4%	0.9%
CCN1C(C)=C(C(=O)OC)C(c2ccccc2)N2C(=O)[C@](O)(C(=O)OC)C(c3ccccc3)C(C(=O)c3ccccc3)=C12 (some centres not stated)	?	.	-3.5%[11.5 µM]	.	3.98µM*
CCOc1ccccc1N1CCN(S(=O)(=O)CC)CC1	5.0%	-7.8%	-14.7%	-23.2%	-0.7%
Cc1sc2nc(C(C)C)nc(SCC(=O)NCc3ccco3)c2c1C	?	?	-28.5%	8.5%	?
CCc1nc(SCCO)c2oc3ccccc3c2n1	-13.8%	3.98µM*	?	6.5%	1.9%
COCCCn1c2nc3ccccc3nc2c2c(=O)n(Cc3ccc(Cl)cc3)cnc21	11.4%	?	2.2%	-15.1%	17.3%
CCCSc1nnc(-c2cccc(S(=O)(=O)N(C)C)c2)n1-c1cc(OC)ccc1OC	?	12.3%	-2.2%	16.7%	7.94µM*
COC(=O)C/C=C\[C@@H](C)[C@@H]1C=C[C@H](OC(C)=O)[C@H](COC(C)=O)O1	13.6%[11.4 µM]	.	22.6%[11.5 µM]	.	2.4%[11.4 µM]
CSc1nnc2c(n1)OC(c1cccn1C)N(C(C)=O)c1ccccc1-2 (configuration not stated)	?	-1.7%	5.9%	-1.1%	15.8µM*
CCOc1cc(N2CCOCC2)c(OCC)cc1NC(=O)c1cc(-c2ccco2)nc2ccccc12	4.3%	?	?	10µM*	-14.2%[2.29 µM]
Cc1nc2c(C(=O)NCc3ccco3)cnn2c(C)c1Cc1ccc(F)cc1Cl	?	?	-14.6%	50.1%	25.1µM*
O=C(CSc1nnnn1Cc1ccccc1)Nc1ccc2c(c1)OCCO2	3.16µM*	-13.9%	-19.8%	7.7%	4.4%
CN1C(=O)Cn2c1nc1ccccc12	?	0.1%	-3.7%	0.9%	20µM*
O=C(NCCC[N+]1=CC=N[C@H]1c1ccccc1)N1CCCc2nc(-c3ccc(Br)cc3)ccc21	11.1%[11.4 µM]	.	10.8%[11.5 µM]	.	14.4%[11.4 µM]
Clc1ccc(-c2nnc3sc(-c4ccco4)nn23)c(Cl)c1	-0.3%	?	3.3%	4.8%	3.8%
CC1=NCC[N@@+]1(CCc1ccccc1)Cc1ccccc1	3.3%[11.4 µM]	-4.7%[7.6 µM]	9.5%[11.5 µM]	7.2%[11.4 µM]	8.2%[11.4 µM]
Cc1cc(NC(=O)CSc2nc(C3CCCCC3)nc3ccccc23)no1	-7.5%	-4.6%	-29.8%	14.8%	18.8%
SMILES	TSHR ag	CRE-bla Fsk	ERK AVP block	Tau fil binding	HEK293 cAMP cs
O=C(O)c1ccccc1NS(=O)(=O)c1ccc(Cl)c(Cl)c1	-2.0%	.	.	.	-4.6%
CCc1nc(N(CC)CC)c2oc3ccccc3c2n1	?	7.94µM*	18.4%	-6.7%	15.8µM*
[O-][N+]1(CC[N+]2([O-])CCCCC2)CCCCC1	7.5%[11.4 µM]	-2.7%[7.6 µM]	-20.8%[11.5 µM]	2.2%[11.4 µM]	-3.2%[11.4 µM]
O=C1c2cc([N+](=O)[O-])ccc2-c2ccc3c4ccc5c6c(ccc(c7ccc1c2c73)c64)C(=O)c1cc([N+](=O)[O-])ccc1-5	-0.3%[11.4 µM]	-2.6%[7.6 µM]	-8.4%[11.5 µM]	1.58µM*	7.3%[11.4 µM]
c1ccc(CCCNc2nnnc3ccccc23)cc1	21.2%[11.4 µM]	6.5%[7.6 µM]	8.7%[11.5 µM]	12.3%[11.4 µM]	18.7%[11.4 µM]
CC(C)C1=C[C@@]23CC[C@@H]4[C@](C)(CCC[C@@]4(C)C(=O)O)[C@@H]2C[C@@H]1[C@@H](C(=O)O)[C@@H]3C(=O)O	2.8%[11.4 µM]	4.7%[7.6 µM]	13.0%[11.5 µM]	5.0%[11.4 µM]	-4.6%[11.4 µM]
O=C(O)CCCSc1ccccc1	0.0%[11.4 µM]	-0.1%[7.6 µM]	20.0%[11.5 µM]	8.0%[11.4 µM]	4.4%[11.4 µM]
O=C(CSCc1nc2ccccc2[nH]1)N1CCN(c2cccc(Cl)c2)CC1	?	-25.1%	25.1µM*	-9.5%	?
C=CCn1c(-c2ccccc2)nc2nc3ccccc3nc21	3.3%	2µM*	-22.3%	-3.1%	26.6%
CCc1ccc(CNc2ccc(O)cc2)cc1	-8.1%	-6.0%	?	10µM*	-17.8%
CN(C)[C@H]1C(=O)C(C(=O)NCN2CCCC2)=C(O)[C@]2(O)C(=O)C3=C(O)c4c(O)cccc4[C@@](C)(O)[C@H]3C[C@@H]12	-2.7%[25.6 µM]	1.8%[17.1 µM]	-2.3%[25.7 µM]	0.9%[25.6 µM]	1.1%[25.6 µM]
NC[C@@H]1O[C@H](C23CC4CC(CC(C4)C2)C3)Cc2c1ccc(O)c2O	-11.1%	?	?	31.6µM*!	-7.9%
O=C(NCCCN1CCCCCC1)[C@@H](c1ccccc1)C1CCCCC1	?	?	18.8%	?	15.8µM*
Cc1ccc(-c2cc3c(nn2)-c2ccccc2C3=O)cc1	.	8.1%[7.6 µM]	?	1µM*	6.8%[11.4 µM]
Cc1cc2cc(CNC(=O)Nc3ccccc3)ccc2n1C	-11.5%	-9.7%	-20.8%	20µM*	-2.1%
COC(=O)[C@@]1(Cc2ccc(F)cc2)[C@H]2c3cc(C(=O)N(C)C)n(Cc4ccccc4)c3C[C@H]2CN1C(=O)c1ccccc1	?	-5.1%	17.2%	4.5%	10µM*
COc1ccc(CNc2cc(-c3ccccc3OC)ncn2)c(OC)c1	?	?	?	-0.1%	?
C[C@]12C=CC(=O)C=C1CC[C@@H]1[C@H]3C[C@@H](O)[C@](O)(C(=O)CO)[C@]3(C)C[C@H](O)[C@]12F	5.1%	-6.0%	.	6.2%	-0.8%
CCCCS/C(=C(/C#N)C(N)=O)c1cc2c([nH]1)CCCC2	?	-14.5%	?	9.0%	5.01µM*
Cc1nc(NCCO)c2nc(-c3ccccc3)n(CCN(C)C)c2n1	1.5%	?	-27.6%	-11.6%	2.4%
COc1ccc(CNc2cc(-c3ccccc3Cl)ncn2)c(OC)c1	?	?	15.8µM*	3.6%	20µM*
CCNC(=O)[C@@H]1O[C@@H](n2cnc3c(NCc4ccccc4)ncnc32)[C@@H](O)[C@H]1O	?	1.2%	.	10.0%	3.16µM*
